Active and inactive are the calls of the source. How the source made its calls: active means hit-call score of the fitted dose curve at least 0.9, where 1 is the maximum; inactive means score below 0.9.
What was measured:
[1] = target: Transcription factor E2F1 (Homo sapiens) (UniProt Q01094); assay: ATG_E2F_CIS: Attagene CIS-FACTORIAL HepG2 Assay for human E2F Transcription Factor 1 (AID 2282935); details: HepG2 Attagene cis-reporter, E2F reporter RNA transcripts; actives raise or lower the signal
How it was run: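 HepG2 cells transiently transfected with multiplexed cis-element reporter units, dosed for 24 h. Reporter mRNA measured by RT-PCR, 6-FAM primer-extension labeling, HpaI digestion and capillary electrophoresis; bidirectional fit versus DMSO baseline.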

[2] = ATG_E_Box_CIS: Attagene CIS-FACTORIAL HepG2 Assay for human Enhancer Box (E-box) (AID 2282936); details: HepG2 E-box cis-reporter transcription, actives raise or lower the signal
How it was run: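 HepG2 cells transiently transfected with multiplexed cis-element reporter units sensing endogenous transcription factor activity; 24 h compound exposure. Reporter mRNA measured by RT-PCR, 6-FAM primer extension, HpaI digestion and capillary electrophoresis; bidirectional fit versus DMSO.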

[3] = ATG_M_61_CIS: Attagene CIS-FACTORIAL HepG2 Assay for M61 Transcription Factor (Internal Marker) (AID 2282937); details: HepG2 Attagene CIS-FACTORIAL M61 internal marker reporter; actives raise or lower the signal
How it was run: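 HepG2 cells transiently transfected with cis-element-driven multiple reporter transcription units, dosed for 24 h. Reporter mRNA measured by RT-PCR, 6-FAM primer-extension labelling, HpaI digestion and capillary electrophoresis; bidirectional fit versus DMSO baseline.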

[4] = ATG_EGR_CIS: Attagene CIS-FACTORIAL HepG2 Assay for human Early Growth Response 1 (EGR1) (AID 2282938); details: HepG2 Attagene CIS-FACTORIAL EGR reporter mRNA; actives raise or lower the signal
How it was run: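 HepG2 cells transiently transfected with cis-promoter-driven multiplexed reporter transcription units; reporter mRNA measured 24 h after compound dosing by RT-PCR, 6-FAM primer extension, HpaI digestion and capillary electrophoresis. Bidirectional fit versus DMSO baseline.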

[5] = ATG_M_19_CIS: Attagene CIS-FACTORIAL HepG2 Assay for M19 Transcription Factor (Internal Marker) (AID 2282939); details: HepG2 Attagene CIS-FACTORIAL M19 internal marker reporter; actives raise or lower the signal
How it was run: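 Internal marker readout, fitted in both directions against DMSO, from HepG2 cells carrying transfected cis-element reporter constructs; RT-PCR and capillary electrophoresis of reporter mRNA after 24 h exposure.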

[6] = ATG_Ets_CIS: Attagene CIS-FACTORIAL HepG2 Assay for human Erythroblast Transformation Specific (ETS) (AID 2282941); details: HepG2 ETS cis-reporter transcription, actives raise or lower the signal
How it was run: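 HepG2 cells transfected with multiple cis-regulated reporter units measuring endogenous ETS-driven transcription, 24 h after dosing. Reporter mRNA quantified by RT-PCR with capillary electrophoresis; bidirectional fit relative to DMSO.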

[7] = target: Hepatocyte nuclear factor 3-beta (Homo sapiens) (UniProt Q9Y261); assay: ATG_FoxA2_CIS: Attagene CIS-FACTORIAL HepG2 Assay for human Forkhead box A2 (FOXA2) (AID 2282942); details: HepG2 cis-reporter transcription factor activity, 24 h; actives raise or lower the signal
How it was run: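 HepG2 cells transiently transfected with multiple cis-regulated reporter transcription units, dosed for 24 h. Reporter mRNA measured by RT-PCR, 6-FAM labelling, HpaI digestion and capillary electrophoresis; bidirectional fitting against DMSO baseline.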

[8] = ATG_FoxO_CIS: Attagene CIS-FACTORIAL HepG2 Assay for human Forkhead box O (FoxO) (AID 2282943); details: HepG2 Attagene cis-reporter, FoxO element, mRNA; actives raise or lower the signal
How it was run: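 HepG2 cells transiently transfected with cis-promoter-driven multiple reporter transcription units; 24 h after chemical dosing, reporter mRNA quantified by RT-PCR, fluorescent primer extension, HpaI digestion and capillary electrophoresis. Bidirectional fitting versus DMSO baseline.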

[9] = ATG_GATA_CIS: Attagene CIS-FACTORIAL HepG2 Assay for human GATA Binding Protein (AID 2282944); details: HepG2 GATA cis-element reporter, Attagene multiplex mRNA; actives raise or lower the signal
How it was run: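 Reporter transcripts from a GATA cis-regulated unit, among multiplexed reporters in transfected HepG2 cells, were measured by RT-PCR with capillary electrophoresis after 24 h dosing. Induction or loss scored relative to DMSO.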

[10] = ATG_GLI_CIS: Attagene CIS-FACTORIAL HepG2 Assay for human Zinc Finger Protein GLI1 (AID 2282945); details: HepG2, Attagene cis-factorial reporter mRNA, GLI element; actives raise or lower the signal
How it was run: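 HepG2 cells transiently transfected with cis-promoter multiplexed reporter units report endogenous transcription factor activity. After 24 h chemical exposure, reporter mRNA was quantified by RT-PCR, 6-FAM labelling, HpaI digestion and capillary electrophoresis, with bidirectional fitting against DMSO.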

[11] = target: Bile acid receptor (Homo sapiens) (UniProt Q96RI1); assay: ATG_IR1_CIS: Attagene CIS-FACTORIAL HepG2 Assay for human Nuclear Receptor Subfamily 1 Group H Member 4 (NR1H4), IR1 submotif (AID 2282946); details: IR1 reporter transcription, actives raise or lower the signal
How it was run: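 Transient MRTU transfection, HepG2; 24 h dosing; RNA → RT-PCR → 6-FAM primer extension → HpaI digest → capillary electrophoresis fluorescence. Gain/loss of signal fitted relative to DMSO.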

[12] = ATG_ISRE_CIS: Attagene CIS-FACTORIAL HepG2 Assay for human Interferon Regulatory Factor 1 (IRF1) binding to an Interferon-Stimulated Response Element (ISRE) (AID 2282948); details: HepG2 ISRE cis-reporter (Attagene), mRNA transcription readout; actives raise or lower the signal
How it was run: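 Transiently transfected HepG2 cells carrying cis-element reporter units, dosed 24 hours. Reporter mRNA quantified by RT-PCR, fluorescent primer extension, HpaI digestion and capillary electrophoresis. Bidirectional fitting relative to DMSO.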

[13] = ATG_M_06_CIS: Attagene CIS-FACTORIAL HepG2 Assay for M06 Transcription Factor (Internal Marker) (AID 2282950); details: HepG2 Attagene CIS-FACTORIAL M06 internal marker reporter; actives raise or lower the signal
How it was run: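 Serves as a background control readout. Transfected HepG2 exposed to compounds for 24 h, then reporter transcripts quantified by fluorescent RT-PCR and capillary electrophoresis. Both directions fitted against DMSO baseline.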

[14] = target: Hepatocyte nuclear factor 6 (Homo sapiens) (UniProt Q9UBC0); assay: ATG_HNF6_CIS: Attagene CIS-FACTORIAL HepG2 Assay for human Hepatocyte Nuclear Factor 6 (HNF6) (AID 2282952); details: HepG2 Attagene cis-factorial HNF6 reporter transcription; actives raise or lower the signal
How it was run: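 Cells are HepG2 carrying transiently transfected cis-promoter reporter units. Treatment lasts 24 h, after which reporter transcripts are reverse-transcribed, amplified, FAM-labelled and sized by capillary electrophoresis. DMSO serves as baseline.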

[15] = target: Heat shock factor protein 1 (Homo sapiens) (UniProt Q00613); assay: ATG_HSE_CIS: Attagene CIS-FACTORIAL HepG2 Assay for human Heat Shock Transcription Factor 1 (HSE) (AID 2282953); details: HepG2 HSE cis-reporter, Attagene RNA transcription; actives raise or lower the signal
How it was run: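 Endogenous transcription factor activity in transiently transfected HepG2, read as reporter mRNA by RT-PCR with fluorescent capillary electrophoresis after 24 h. Gain or loss of signal fitted versus DMSO baseline.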

[16] = ATG_ERE_CIS: Attagene CIS-FACTORIAL HepG2 Assay for Estrogen Response Element (ERE) (AID 2282940); details: HepG2 ERE cis-reporter, Attagene RNA transcript; actives raise or lower the signal
How it was run: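 After 24 h compound treatment, RNA from transfected HepG2 cells was reverse-transcribed, reporter cDNA PCR-amplified, FAM-labelled, HpaI-cut and resolved by capillary electrophoresis. ERE-driven cis reporter transcripts reflect endogenous factors; gain or loss scored against DMSO.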

[17] = ATG_GRE_CIS: Attagene CIS-FACTORIAL HepG2 Assay for human Glucocorticoid Response Elements (GRE) (AID 2282947); details: HepG2 GRE cis-reporter, Attagene multiplex mRNA; actives raise or lower the signal
How it was run: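 HepG2 cells transiently transfected with multiple cis-promoter reporter units measure endogenous TF activity; 24 h compound exposure. Reporter mRNA quantified by RT-PCR, FAM labelling, HpaI digestion and capillary electrophoresis; bidirectional fit vs DMSO baseline.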

[18] = ATG_MRE_CIS: Attagene CIS-FACTORIAL HepG2 Assay for human Metal Responsive Element (MRE) (AID 2282954); details: HepG2 MRE cis-reporter transcription, Attagene multiplex; actives raise or lower the signal
How it was run: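 HepG2 cells transiently transfected with multiple cis-element reporter units measure endogenous MTF1-driven transcription. After 24 h compound exposure, reporter mRNA is quantified by RT-PCR with 6-FAM labelling, HpaI digestion and capillary electrophoresis; bidirectional fits versus DMSO.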

[19] = ATG_M_32_CIS: Attagene CIS-FACTORIAL HepG2 Assay for M32 Transcription Factor (Internal Marker) (AID 2282949); details: HepG2 Attagene cis-factorial M32 reporter, mRNA; actives raise or lower the signal;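 further: background control marker of the multiplexed CIS panel rather than a real target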
How it was run: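 Internal background marker read-out: RT-PCR/capillary electrophoresis fluorescence of reporter transcripts from transiently transfected HepG2 cells after 24 h chemical exposure. Activity fitted bidirectionally relative to DMSO negative control.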

[20] = target: Hypoxia-inducible factor 1-alpha (Homo sapiens) (UniProt Q16665); assay: ATG_HIF1a_CIS: Attagene CIS-FACTORIAL HepG2 Assay for human Hypoxia Inducible Factor 1 (HIF1A) (AID 2282951); details: HepG2 Attagene cis-factorial HIF1a reporter transcription; actives raise or lower the signal
How it was run: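 HepG2 cells transiently transfected with multiplexed cis-promoter reporter units; reporter mRNA read 24 h after dosing by RT-PCR, 6-FAM primer-extension labelling, HpaI digestion and capillary electrophoresis. Bidirectional fit versus DMSO baseline.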

Measured: AC50

Sequence of Transcription factor E2F1 (Homo sapiens) (Q01094 whole entry, looked up): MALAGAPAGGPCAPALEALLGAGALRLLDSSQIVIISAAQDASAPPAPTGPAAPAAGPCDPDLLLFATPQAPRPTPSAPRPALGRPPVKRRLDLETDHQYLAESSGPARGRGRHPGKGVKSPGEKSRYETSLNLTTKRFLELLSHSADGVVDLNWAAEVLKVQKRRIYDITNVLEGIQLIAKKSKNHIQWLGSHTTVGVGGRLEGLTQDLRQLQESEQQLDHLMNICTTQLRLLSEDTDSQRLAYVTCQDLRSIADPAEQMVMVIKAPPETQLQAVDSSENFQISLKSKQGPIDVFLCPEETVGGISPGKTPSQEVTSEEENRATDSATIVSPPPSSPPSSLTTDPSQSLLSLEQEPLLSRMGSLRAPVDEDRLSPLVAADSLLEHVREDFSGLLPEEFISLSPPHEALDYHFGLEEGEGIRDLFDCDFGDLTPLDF
Sequence of Bile acid receptor (Homo sapiens) (Q96RI1 whole entry, looked up): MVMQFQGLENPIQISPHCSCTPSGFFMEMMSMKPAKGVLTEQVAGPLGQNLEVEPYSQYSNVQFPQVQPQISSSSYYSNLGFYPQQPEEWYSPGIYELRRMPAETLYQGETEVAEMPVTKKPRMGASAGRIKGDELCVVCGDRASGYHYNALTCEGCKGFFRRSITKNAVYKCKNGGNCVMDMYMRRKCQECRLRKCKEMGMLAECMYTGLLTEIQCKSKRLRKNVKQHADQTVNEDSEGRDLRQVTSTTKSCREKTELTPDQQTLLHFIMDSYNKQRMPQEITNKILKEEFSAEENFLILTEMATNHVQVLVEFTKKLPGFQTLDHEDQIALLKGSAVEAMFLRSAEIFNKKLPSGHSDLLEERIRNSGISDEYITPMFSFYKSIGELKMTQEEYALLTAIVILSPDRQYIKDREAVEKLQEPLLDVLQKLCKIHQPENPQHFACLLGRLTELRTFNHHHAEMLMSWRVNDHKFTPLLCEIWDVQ
Sequence of Hepatocyte nuclear factor 6 (Homo sapiens) (Q9UBC0 whole entry, looked up): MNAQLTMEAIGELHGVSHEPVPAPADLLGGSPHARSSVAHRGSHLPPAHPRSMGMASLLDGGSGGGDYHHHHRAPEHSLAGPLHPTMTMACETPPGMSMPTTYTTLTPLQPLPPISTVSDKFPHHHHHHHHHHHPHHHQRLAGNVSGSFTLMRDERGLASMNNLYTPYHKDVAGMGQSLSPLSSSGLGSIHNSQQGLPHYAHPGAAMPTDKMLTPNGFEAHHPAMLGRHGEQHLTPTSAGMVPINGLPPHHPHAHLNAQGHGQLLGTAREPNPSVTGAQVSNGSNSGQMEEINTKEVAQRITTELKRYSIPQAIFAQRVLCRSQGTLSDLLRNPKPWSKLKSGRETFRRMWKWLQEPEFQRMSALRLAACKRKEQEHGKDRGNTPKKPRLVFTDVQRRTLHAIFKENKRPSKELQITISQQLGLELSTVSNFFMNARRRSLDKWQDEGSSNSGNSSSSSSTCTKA
Sequence of Heat shock factor protein 1 (Homo sapiens) (Q00613 whole entry, looked up): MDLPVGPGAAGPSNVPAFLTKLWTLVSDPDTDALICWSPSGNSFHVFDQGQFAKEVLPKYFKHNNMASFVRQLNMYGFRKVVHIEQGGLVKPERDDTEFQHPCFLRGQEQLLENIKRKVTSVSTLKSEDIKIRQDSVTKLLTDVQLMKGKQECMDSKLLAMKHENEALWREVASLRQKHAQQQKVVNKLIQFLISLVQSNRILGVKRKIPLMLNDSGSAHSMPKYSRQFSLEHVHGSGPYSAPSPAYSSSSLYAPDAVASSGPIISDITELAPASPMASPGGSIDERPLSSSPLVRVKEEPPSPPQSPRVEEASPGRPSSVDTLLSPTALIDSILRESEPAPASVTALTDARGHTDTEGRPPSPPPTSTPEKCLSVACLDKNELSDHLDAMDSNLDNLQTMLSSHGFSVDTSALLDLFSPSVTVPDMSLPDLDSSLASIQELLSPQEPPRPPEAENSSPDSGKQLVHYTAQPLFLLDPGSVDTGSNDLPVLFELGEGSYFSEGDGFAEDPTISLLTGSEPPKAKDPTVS
Sequence of Hepatocyte nuclear factor 3-beta (Homo sapiens) (Q9Y261 whole entry, looked up): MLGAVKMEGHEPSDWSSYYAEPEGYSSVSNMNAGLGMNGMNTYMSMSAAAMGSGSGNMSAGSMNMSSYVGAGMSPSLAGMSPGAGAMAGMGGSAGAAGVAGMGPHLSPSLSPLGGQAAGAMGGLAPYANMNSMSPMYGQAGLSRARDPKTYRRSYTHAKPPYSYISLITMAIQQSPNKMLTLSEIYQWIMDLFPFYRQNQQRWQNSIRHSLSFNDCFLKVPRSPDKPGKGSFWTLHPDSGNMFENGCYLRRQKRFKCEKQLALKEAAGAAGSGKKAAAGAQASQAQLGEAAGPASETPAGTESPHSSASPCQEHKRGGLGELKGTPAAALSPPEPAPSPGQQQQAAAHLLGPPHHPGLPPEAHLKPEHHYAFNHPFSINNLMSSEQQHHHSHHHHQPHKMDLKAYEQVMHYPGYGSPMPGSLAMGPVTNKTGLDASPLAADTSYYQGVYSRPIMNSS
Sequence of Hypoxia-inducible factor 1-alpha (Homo sapiens) (Q16665 whole entry, looked up): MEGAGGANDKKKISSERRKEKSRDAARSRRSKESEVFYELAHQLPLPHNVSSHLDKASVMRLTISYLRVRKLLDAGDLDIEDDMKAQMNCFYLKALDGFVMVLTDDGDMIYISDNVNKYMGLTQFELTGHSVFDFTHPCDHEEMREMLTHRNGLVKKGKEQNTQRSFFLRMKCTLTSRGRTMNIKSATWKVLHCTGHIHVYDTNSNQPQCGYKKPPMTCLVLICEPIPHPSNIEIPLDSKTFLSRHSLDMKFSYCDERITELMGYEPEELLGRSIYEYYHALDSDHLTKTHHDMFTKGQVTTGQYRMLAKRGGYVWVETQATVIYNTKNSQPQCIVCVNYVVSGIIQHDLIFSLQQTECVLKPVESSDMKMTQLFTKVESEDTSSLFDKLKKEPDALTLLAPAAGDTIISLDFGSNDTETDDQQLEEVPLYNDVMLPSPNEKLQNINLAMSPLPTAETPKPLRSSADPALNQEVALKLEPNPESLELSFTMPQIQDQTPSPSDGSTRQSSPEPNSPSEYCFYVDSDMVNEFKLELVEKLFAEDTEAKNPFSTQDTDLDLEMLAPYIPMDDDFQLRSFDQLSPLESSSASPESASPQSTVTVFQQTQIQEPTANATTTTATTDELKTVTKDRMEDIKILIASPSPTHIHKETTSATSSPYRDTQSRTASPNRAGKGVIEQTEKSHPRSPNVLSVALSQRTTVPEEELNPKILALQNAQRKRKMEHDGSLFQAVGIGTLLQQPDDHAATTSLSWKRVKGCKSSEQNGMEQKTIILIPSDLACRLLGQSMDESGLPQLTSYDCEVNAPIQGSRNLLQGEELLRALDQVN

CCC(C)OC(=O)N1CCCCC1CCO (stereo not given)
not listed: [16] | [17] | [18] | [19] | [20]
inactive: all other assays above

CCSC(=O)N(CC(C)C)CC(C)C
not listed: [11] | [19] | [20]
inactive: all other assays above

CCCCC(CC)CN1C(=O)C2C3C=CC(C3)C2C1=O (stereo not given)
not listed: [11] | [18] | [20]
inactive: all other assays above

S=C([S-])NCCNC(=S)[S-].[Mn+2]
not listed: [11] | [16] | [20]
inactive: all other assays above

c1ccc(Nc2ccccc2)cc1
not listed: [11] | [16] | [17] | [18] | [19] | [20]
inactive: all other assays above

CC(C)(C)[C@@H](O)[C@@H](Cc1ccc(Cl)cc1)n1cncn1
active: [4] 26.1 µM | [6] 68.5 µM | [8] 12.6 µM | [11] 41.3 µM | [17] 90.9 µM
not listed: [16] | [19]
inactive: all other assays above

CCOC(=O)[C@H](C)Oc1ccc(Oc2nc3ccc(Cl)cc3o2)cc1
not listed: [16] | [18] | [19]
inactive: all other assays above
